This note sets out measurements from the antibiotic and cytotoxicity screens of Wong et al. (2023).

Structures are written as SMILES. In all, about 39,000 compounds went through this assay and about 1,500 (3.8%) were called active. The sample as a whole holds a higher share of actives than the screen did.

This test deals with HSkMC (human skeletal muscle cells). Put plainly: cytotoxicity call (relative viability < 0.9). Particulars: 10 µM.
As to `C[C@H](CO)N1C[C@H](C)[C@@H](CN(C)C(=O)Nc2ccc(C(F)(F)F)cc2)Oc2ccc(NC(=O)Nc3ccc(C(F)(F)F)cc3)cc2CC1=O`, the cytotoxicity call was “inactive”.

In the case of `C[C@H]1CN([C@@H](C)CO)C(=O)Cc2cc(NC(=O)Cc3ccccc3)ccc2O[C@@H]1CN(C)S(=O)(=O)c1ccc(F)cc1`, the cytotoxicity call is “inactive”.

For `COc1cccc(NC(=O)N2C[C@@H](O)COC[C@H]3O[C@H](CC(=O)NCCCN4CCOCC4)CC[C@@H]32)c1`, the cytotoxicity call was “inactive”.

Consider `CC1=CC(=O)c2ccccc2C1=O`, for which the cytotoxicity call is “inactive”.

For the compound `NNC(=O)c1cc2ccccc2[nH]1`, the cytotoxicity call is “inactive”.

For the compound `C[C@@H]1CN([C@H](C)CO)C(=O)Cc2cc(NC(=O)Cc3ccccc3)ccc2O[C@H]1CN(C)S(=O)(=O)c1cccs1`, the cytotoxicity call was “inactive”.

Take `C[C@@H]1CN([C@@H](C)CO)C(=O)Cc2cc(NC(=O)Nc3ccccc3)ccc2O[C@H]1CN(C)Cc1ccc(Oc2ccccc2)cc1`: the cytotoxicity call is “inactive”.

`O=C(C[C@@H]1CC[C@H](NC(=O)Nc2ccc3c(c2)OCO3)[C@H](CO)O1)NCCCN1CCOCC1`: the cytotoxicity call was “inactive”.

For `CN(C)c1ccc(C(=C2C=CC(=[N+](C)C)C=C2)c2ccc(N(C)C)cc2)cc1.[Cl-]`, the cytotoxicity call was “active”.

`Cc1ccc(C(N)=S)c(=O)[nH]1`: the cytotoxicity call is “inactive”.

With `Cc1ccc(S(=O)(=O)N(C)C[C@H]2Oc3ccc(NS(C)(=O)=O)cc3CC(=O)N([C@@H](C)CO)C[C@@H]2C)cc1`, the cytotoxicity call was “inactive”.

For `C[C@@H]1CCCCO[C@H](CN(C)C(=O)NC2CCCCC2)[C@H](C)CN([C@H](C)CO)C(=O)c2cc(NC(=O)c3ccncc3)ccc2O1`, the cytotoxicity call is “inactive”.

With `COc1ccc(NC(=O)N(C)C[C@@H]2Oc3c(NC(=O)C4CC4)cccc3C(=O)N([C@@H](C)CO)C[C@@H]2C)cc1`, the cytotoxicity call was “inactive”.

On to `Cc1ccccc1-c1ccc2c(c1)O[C@H](CN(C)C(=O)Nc1ccc(C(F)(F)F)cc1)[C@H](C)CN([C@@H](C)CO)S2(=O)=O`, for which the cytotoxicity call is “inactive”.

As for `C[C@H](CO)N1C[C@H](C)[C@@H](CN(C)Cc2ccc(Cl)c(Cl)c2)Oc2ccc(NC(=O)Nc3ccc(F)cc3)cc2CC1=O`, the cytotoxicity call is “active”.

Consider `C[C@@H]1CN([C@@H](C)CO)C(=O)c2cccc(NC(=O)c3nc4ccccc4s3)c2O[C@@H]1CN(C)S(C)(=O)=O`, for which the cytotoxicity call was “inactive”.

As to `CO[C@@H]1CN(C)C(=O)c2cc(NC(=O)CC(F)(F)F)ccc2OC[C@H](C)N(S(=O)(=O)c2cn(C)cn2)C[C@H]1C`, the cytotoxicity call is “inactive”.

Regarding `C[C@H](CO)N1C[C@H](C)[C@@H](CN(C)Cc2ccc(-c3ccccc3)cc2)Oc2ccc(NS(=O)(=O)c3ccc(F)cc3)cc2CC1=O`, the cytotoxicity call was “inactive”.

Regarding `C[C@H](CO)N1C[C@H](C)[C@H](CN(C)CC2CC2)OCCCC[C@H](C)Oc2ccc(NC(=O)Nc3ccccc3)cc2C1=O`, the cytotoxicity call was “inactive”.

For `C[C@@H]1CCCCO[C@@H](CN(C)Cc2ccc(Cl)c(Cl)c2)[C@H](C)CN([C@H](C)CO)C(=O)c2cc(NC(=O)Cc3ccccc3)ccc2O1`, the cytotoxicity call was “active”.

Take `C[C@H](CO)N1C[C@H](C)[C@@H](CN(C)C(=O)NC2CCCCC2)Oc2ccc(NC(=O)Nc3ccc(C(F)(F)F)cc3)cc2CC1=O`: the cytotoxicity call is “inactive”.

On to `C[C@H](CO)N1C[C@H](C)[C@H](CN(C)C(=O)Nc2ccc(C(F)(F)F)cc2)Oc2ccc(NC(=O)CCC(F)(F)F)cc2CC1=O`, for which the cytotoxicity call was “inactive”.

With `COCC(=O)Nc1ccc2c(c1)OC[C@@H](C)N(C(=O)Cc1cccnc1)C[C@@H](C)[C@@H](OC)CN(C)C2=O`, the cytotoxicity call is “inactive”.

`C[C@@H]1CN([C@@H](C)CO)S(=O)(=O)c2ccc(C#CC3(O)CCCC3)cc2O[C@@H]1CN(C)C(=O)Nc1cccc(F)c1`: the cytotoxicity call was “inactive”.

Take `COc1ccc(N(C(=O)CCl)[C@@H](C(=O)NCCc2ccccc2)c2ccc(Cl)s2)cc1Cl`: the cytotoxicity call was “active”.

In the case of `C[C@@H]1CN([C@@H](C)CO)C(=O)c2cccc(NC(=O)C3CC3)c2O[C@@H]1CN(C)Cc1ccc(-c2ccccc2)cc1`, the cytotoxicity call is “inactive”.

In the case of `C[C@H](CO)N1C[C@H](C)[C@H](CN(C)C(=O)Nc2ccc(-c3ccccc3)cc2)OCc2ccccc2-c2c(n(C)c3ccccc23)C1=O`, the cytotoxicity call is “active”.

Regarding `CCCNC(=O)Cc1nnc[nH]1`, the cytotoxicity call is “inactive”.

As for `Cc1ccc(NC(=O)Nc2cc(C(F)(F)F)ccc2F)cc1Nc1ccc2c(c1)NC(=O)/C2=C\c1ccc[nH]1`, the cytotoxicity call was “active”.

As to `C=CCOC(=O)[C@@H]1[C@H]2C(=O)O[C@H](c3ccccc3)[C@H](c3ccccc3)N2[C@H](c2ccc(OCCOC(=O)[C@H]3C[C@H]4C(=O)N5CCC[C@H]5C(=O)N4[C@H]3c3ccc(O)cc3)cc2)[C@@]12C(=O)Nc1ccc(I)cc12`, the cytotoxicity call is “inactive”.

`COc1ccc(CN(C)C[C@@H]2OCCCC[C@@H](C)Oc3ccc(NS(=O)(=O)c4ccc(OC)cc4)cc3C(=O)N([C@H](C)CO)C[C@@H]2C)cc1`: the cytotoxicity call is “inactive”.

Turning to `CC(C)(C)c1cc(NC(=O)Nc2ccc(Oc3ccnc4nc(O)cnc34)cc2F)n(-c2ccccc2)n1`, the cytotoxicity call is “active”.

Turning to `C[C@H](CO)N1C[C@H](C)[C@@H](CN(C)Cc2ccc(C(F)(F)F)cc2)Oc2ccc(NC(=O)Nc3ccccc3)cc2C1=O`, the cytotoxicity call is “inactive”.

`C[C@H]1CN([C@@H](C)CO)C(=O)c2c(c3ccccc3n2C)-c2ccccc2CO[C@H]1CN(C)Cc1cccc(C(F)(F)F)c1`: the cytotoxicity call was “inactive”.

`Cc1ccc(S(=O)(=O)Nc2ccc3c(c2)C(=O)N([C@@H](C)CO)C[C@@H](C)[C@H](CN(C)Cc2ccc(Oc4ccccc4)cc2)O3)cc1`: the cytotoxicity call was “inactive”.

`Cc1ccc(S(=O)(=O)Nc2ccc3c(c2)CC(=O)N([C@@H](C)CO)C[C@@H](C)[C@@H](CN(C)Cc2ccc(Oc4ccccc4)cc2)O3)cc1`: the cytotoxicity call was “inactive”.

In the case of `COc1ccc(NC(=O)Nc2ccc3c(c2)CC(=O)N([C@H](C)CO)C[C@H](C)[C@H](CN(C)Cc2ccc(-c4ccccc4)cc2)O3)cc1`, the cytotoxicity call is “inactive”.

As for `Nc1ccccc1C(=O)C[C@H](N)C(=O)O`, the cytotoxicity call is “inactive”.

`C[C@H]1CN([C@@H](C)CO)C(=O)Cc2cc(NC(=O)Nc3ccc4c(c3)OCO4)ccc2O[C@@H]1CN(C)Cc1ccc(-c2ccccc2)cc1`: the cytotoxicity call was “inactive”.

`C[C@@H]1CCCCO[C@@H](CN(C)C(=O)Nc2cccc3ccccc23)[C@H](C)CN([C@@H](C)CO)C(=O)c2cc(NC(=O)c3ccncc3)ccc2O1`: the cytotoxicity call is “inactive”.

Turning to `COc1ccc(C#Cc2ccc([C@H]3[C@@H](CO)N4CCCCN(S(=O)(=O)c5cn(C)cn5)C[C@@H]34)cc2)cc1`, the cytotoxicity call was “inactive”.

As for `C[C@@H]1CN([C@H](C)CO)C(=O)Cc2cc(NC(=O)Nc3ccc(C(F)(F)F)cc3)ccc2O[C@@H]1CN(C)S(=O)(=O)c1ccc(Cl)cc1`, the cytotoxicity call was “active”.

As for `C[C@H]1CN([C@@H](C)CO)C(=O)c2cccc(NC(=O)c3ccc(-c4nccs4)cc3)c2O[C@@H]1CN(C)Cc1ccc(Cl)c(Cl)c1`, the cytotoxicity call was “active”.

On to `C[C@@H]1CCCCO[C@H](CN(C)Cc2ccncc2)[C@@H](C)CN([C@@H](C)CO)C(=O)c2cc(NC(=O)Nc3cccc4ccccc34)ccc2O1`, for which the cytotoxicity call is “inactive”.
